From the supplement of paper PMC8975748
Counter-ions that a name gives are not always drawn. ± gives the standard deviation of the averaged measurements.

Tests used:
[1] = test system: Saccharomyces cerevisiae BY4741 SeMeCo community; test: mean cell size (pixel area) (pixels); higher = larger cells; conditions: 10 µM; 24 h; SM minimal medium
In short: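 A Saccharomyces cerevisiae BY4741 community carrying four plasmids, each with a fluorescent marker and each complementing one auxotrophy, was exposed for 24 h to drug at a final 10 µM in SM medium in acoustically predosed 384-well plates. The overnight preculture (OD600 = 1.0) was diluted to OD600 = 0.3 before 70 µl was added per well. Cells were then fixed with paraformaldehyde, imaged by automated confocal microscopy and analysed in Harmony to derive mean cell pixel area per well, averaged over 3 replicates. Same SeMeCo high-content imaging drug screen: Selleck FDA-approved drugs at 10 µM, 24 h in SM medium, 384-well plates, 3 replicates.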

[2] = test system: Saccharomyces cerevisiae BY4741 SeMeCo community; test: z-score of prototroph abundance vs DMSO median; higher = larger share of this subpopulation than in DMSO controls; conditions: 10 µM; 24 h; SM minimal medium; subpopulation (auxotrophy): Prototroph
In short: (§1)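 Cells of a Saccharomyces cerevisiae BY4741 community, carrying four plasmids that each restored one auxotrophy and encoded a distinct fluorescent protein, were pre-grown overnight to OD600 1.0 and diluted to 0.3. A 70 µl volume was added to 384-well plates acoustically predosed with library drugs (10 µM final) and grown 24 h in minimal SM medium. After paraformaldehyde fixation, automated confocal microscopy was used, with single-auxotroph fluorescent strains for thresholds and autofluorescence correction. The abundance of each subpopulation was scored as a z-score against the vehicle-well median.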

[3] = test system: Saccharomyces cerevisiae BY4741 SeMeCo community; test: z-score of subpopulation abundance vs DMSO median, subpopulation auxotrophic for L; higher = larger share of this subpopulation than in DMSO controls; conditions: 10 µM; 24 h; SM minimal medium; subpopulation (auxotrophy): L
In short: as §1

[4] = test system: Saccharomyces cerevisiae BY4741 SeMeCo community; test: z-score of subpopulation abundance vs DMSO median, subpopulation auxotrophic for U; higher = larger share of this subpopulation than in DMSO controls; conditions: 10 µM; 24 h; SM minimal medium; subpopulation (auxotrophy): U
In short: as §1

[5] = test system: Saccharomyces cerevisiae BY4741 SeMeCo community; test: z-score of subpopulation abundance vs DMSO median, subpopulation auxotrophic for H; higher = larger share of this subpopulation than in DMSO controls; conditions: 10 µM; 24 h; SM minimal medium; subpopulation (auxotrophy): H
In short: as §1

[6] = test system: Saccharomyces cerevisiae BY4741 SeMeCo community; test: z-score of subpopulation abundance vs DMSO median, subpopulation auxotrophic for LU; higher = larger share of this subpopulation than in DMSO controls; conditions: 10 µM; 24 h; SM minimal medium; subpopulation (auxotrophy): LU
In short: as §1

[7] = test system: Saccharomyces cerevisiae BY4741 SeMeCo community; test: z-score of subpopulation abundance vs DMSO median, subpopulation auxotrophic for LM; higher = larger share of this subpopulation than in DMSO controls; conditions: 10 µM; 24 h; SM minimal medium; subpopulation (auxotrophy): LM
In short: as §1

[8] = test system: Saccharomyces cerevisiae BY4741 SeMeCo community; test: z-score of subpopulation abundance vs DMSO median, subpopulation auxotrophic for HM; higher = larger share of this subpopulation than in DMSO controls; conditions: 10 µM; 24 h; SM minimal medium; subpopulation (auxotrophy): HM
In short: as §1

[9] = test system: Saccharomyces cerevisiae BY4741 SeMeCo community; test: z-score of subpopulation abundance vs DMSO median, subpopulation auxotrophic for HU; higher = larger share of this subpopulation than in DMSO controls; conditions: 10 µM; 24 h; SM minimal medium; subpopulation (auxotrophy): HU
In short: as §1

[10] = test system: Saccharomyces cerevisiae BY4741 SeMeCo community; test: z-score of subpopulation abundance vs DMSO median, subpopulation auxotrophic for UM; higher = larger share of this subpopulation than in DMSO controls; conditions: 10 µM; 24 h; SM minimal medium; subpopulation (auxotrophy): UM
In short: as §1

[11] = test system: Saccharomyces cerevisiae BY4741 SeMeCo community; test: z-score of subpopulation abundance vs DMSO median, subpopulation auxotrophic for HL; higher = larger share of this subpopulation than in DMSO controls; conditions: 10 µM; 24 h; SM minimal medium; subpopulation (auxotrophy): HL
In short: as §1

[12] = test system: Saccharomyces cerevisiae BY4741 SeMeCo community; test: z-score of subpopulation abundance vs DMSO median, subpopulation auxotrophic for HLU; higher = larger share of this subpopulation than in DMSO controls; conditions: 10 µM; 24 h; SM minimal medium; subpopulation (auxotrophy): HLU
In short: as §1

[13] = test system: Saccharomyces cerevisiae BY4741 SeMeCo community; test: z-score of subpopulation abundance vs DMSO median, subpopulation auxotrophic for HLM; higher = larger share of this subpopulation than in DMSO controls; conditions: 10 µM; 24 h; SM minimal medium; subpopulation (auxotrophy): HLM
In short: as §1

[14] = test system: Saccharomyces cerevisiae BY4741 SeMeCo community; test: z-score of subpopulation abundance vs DMSO median, subpopulation auxotrophic for HUM; higher = larger share of this subpopulation than in DMSO controls; conditions: 10 µM; 24 h; SM minimal medium; subpopulation (auxotrophy): HUM
In short: as §1

[15] = test system: Saccharomyces cerevisiae BY4741 SeMeCo community; test: z-score of subpopulation abundance vs DMSO median, subpopulation auxotrophic for LUM; higher = larger share of this subpopulation than in DMSO controls; conditions: 10 µM; 24 h; SM minimal medium; subpopulation (auxotrophy): LUM
In short: as §1

[16] = test system: Saccharomyces cerevisiae BY4741 SeMeCo community; test: z-score of subpopulation abundance vs DMSO median, subpopulation auxotrophic for HLUM; higher = larger share of this subpopulation than in DMSO controls; conditions: 10 µM; 24 h; SM minimal medium; subpopulation (auxotrophy): HLUM
In short: as §1

[17] = test system: Saccharomyces cerevisiae BY4741 SeMeCo community; test: z-score of subpopulation abundance vs DMSO median, subpopulation auxotrophic for M; higher = larger share of this subpopulation than in DMSO controls; conditions: 10 µM; 24 h; SM minimal medium; subpopulation (auxotrophy): M
In short: as §1

Compound | mean cell size [1] | z-score of prototroph abundance [2] | z-score of subpopulation abundance [3] | z-score of subpopulation abundance [4] | z-score of subpopulation abundance [5] | z-score of subpopulation abundance [6] | z-score of subpopulation abundance [7] | z-score of subpopulation abundance [8] | z-score of subpopulation abundance [9] | z-score of subpopulation abundance [10] | z-score of subpopulation abundance [11] | z-score of subpopulation abundance [12] | z-score of subpopulation abundance [13] | z-score of subpopulation abundance [14] | z-score of subpopulation abundance [15] | z-score of subpopulation abundance [16] | z-score of subpopulation abundance [17]
COCCCOc1ccnc(C[S+]([O-])c2nc3ccccc3[nH]2)c1C (stereo not drawn) [Rabeprazole] | 12.5 ± 0.21 | -0.81 | 1.62 | 0.43 | 2.01 | 1.56 | -0.33 | 0.01 | 0.85 | -0.92 | 1.62 | 1.71 | 0.32 | 0.23 | 0.63 | 0 | –
CCN(CC)CCOC(=O)c1ccc(N)cc1Cl [Chloroprocaine HCl] | 12.51 ± 0.1 | -0.55 | – | 0.25 | – | – | 0.62 | -0.02 | -0.26 | 0.74 | – | 0.39 | -0.23 | 0.14 | 0.45 | – | 0.42
CC(C)NNC(=O)c1ccncc1 [Iproniazid] | 12.4 ± 0.22 | -0.56 | -0.39 | 1.2 | 0.01 | 1.04 | 0.08 | -0.24 | 0.46 | – | – | 0.8 | -0.85 | 0.2 | 0.03 | 0.07 | –
CCCN(CCC)CCc1cccc2c1CC(=O)N2 [Ropinirole HCl] | 12.4 ± 0.22 | – | 1.95 | 0.26 | -0.16 | 1.24 | 0.91 | 0.44 | 0.41 | 0.06 | 0.65 | 1.05 | -0.19 | 0.58 | 1.74 | 0.64 | –
C=CC1=C(C(=O)O)N2C(=O)[C@@H](NC(=O)/C(=N\OCC(=O)O)c3csc(N)n3)[C@H]2SC1 [Cefixime] | 12.52 ± 0.039 | 0.71 | -0.33 | 0.43 | -0.5 | -0.02 | – | -0.97 | 0.1 | -0.25 | -0.16 | -0.72 | -0.25 | -0.75 | – | -0.73 | –
CC1(C)S[C@@H]2[C@H](NC(=O)C(c3ccccc3)S(=O)(=O)O)C(=O)N2[C@H]1C(=O)O (stereo partly drawn) [Sulbenicillin Sodium] | 12.35 ± 0.08 | -0.72 | -0.32 | 1.09 | 1.2 | 1.06 | -0.34 | -0.06 | 0.51 | 1.5 | 0.63 | 0.86 | 3.16 | 0.43 | 0.65 | – | –
NC12CC3CC(CC(C3)C1)C2 [Amantadine HCl] | – | 0.23 | -0.67 | 0.19 | – | -0.18 | – | -0.31 | -0.11 | – | -0.19 | -0.31 | -0.47 | -0.08 | -0.72 | -0.01 | –
